Results on three compounds are retold here after PubChem BioAssay (NCI).

Molecules are shown by their SMILES. Compounds without any hit were thinned out: in the full panel of roughly 83,000, 20% have a hit.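 Each cell line was grown in a 96-well plate and treated with one concentration of compound for 48 hours. Values below 10 were considered active.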 A number with no mark means an inactive call. Active and inactive are the calls of the source.

What all share (assay): NCI-60 one-dose screen, 48 h (100 = growth as untreated, 0 = no growth, -100 = all killed)
In assay [1] the test system is HL-60(TB) leukemia. Particulars: 10 µM unless noted.
Assay [2] relates to NCI-H226 lung. As to conditions: 10 µM unless noted.
Assay [3] concerns HOP-62 NSCLC. As to conditions: 10 µM unless noted.
In assay [4] the test system is NCI-H460 lung. Particulars: 10 µM unless noted.
The test system of assay [5] is HOP-92 NSCLC. Particulars: 10 µM unless noted.
For assay [6], the system named is NCI-H522 lung. As to conditions: 10 µM unless noted.
For assay [7], the system named is A549/ATCC NSCLC. As to conditions: 10 µM unless noted.
In assay [8] the test system is 786-0 renal. Particulars: 10 µM unless noted.
Assay [9] concerns COLO 205 colon. As to conditions: 10 µM.
Assay [10] deals with DU-145 prostate. Particulars: 10 µM unless noted.
In assay [11] the test system is MALME-3M melanoma. As to conditions: 10 µM unless noted.
Assay [12] concerns MDA-MB-231 breast. Particulars: 10 µM unless noted.
In assay [13] the test system is RXF 393 renal. As to conditions: 10 µM unless noted.
In assay [14] the test system is SF-268 CNS. Particulars: 10 µM unless noted.
Assay [15] concerns SF-295 CNS. Particulars: 10 µM unless noted.
Assay [16] concerns SF-539 CNS. As to conditions: 10 µM unless noted.
For assay [17], the system named is UACC-257 melanoma. As to conditions: 10 µM unless noted.
The test system of assay [18] is M14 melanoma. As to conditions: 10 µM unless noted.
Assay [19] deals with HCT-15 colon. Particulars: 10 µM.
Assay [20] has as its system HT29 colon. As to conditions: 10 µM unless noted.
Assay [21] deals with SNB-75 CNS. Particulars: 10 µM unless noted.
Assay [22] deals with SNB-19 CNS. As to conditions: 10 µM unless noted.
Assay [23] relates to PC-3 prostate. Particulars: 10 µM unless noted.
Assay [24] concerns SK-MEL-5 melanoma. Particulars: 10 µM unless noted.
Assay [25] deals with UACC-62 melanoma. As to conditions: 10 µM unless noted.
Assay [26] concerns LOX IMVI melanoma. As to conditions: 10 µM unless noted.
The test system of assay [27] is SK-MEL-28 melanoma. As to conditions: 10 µM unless noted.
Assay [28] has as its system SK-MEL-2 melanoma. Particulars: 10 µM unless noted.
For assay [29], the system named is SN12C renal. Particulars: 10 µM unless noted.
Assay [30] relates to UO-31 renal. As to conditions: 10 µM unless noted.
For assay [31], the system named is TK-10 renal. Particulars: 10 µM unless noted.
The test system of assay [32] is ACHN renal. Particulars: 10 µM unless noted.
For assay [33], the system named is CAKI-1 renal. Particulars: 10 µM unless noted.
Assay [34] has as its system A498 renal. As to conditions: 10 µM unless noted.
Assay [35] relates to CCRF-CEM leukemia. Particulars: 10 µM unless noted.
Assay [36] concerns SR leukemia. Particulars: 10 µM.
The test system of assay [37] is RPMI-8226 leukemia. Particulars: 10 µM unless noted.
Assay [38] has as its system OVCAR-8 ovarian. As to conditions: 10 µM unless noted.
Assay [39] concerns OVCAR-5 ovarian. As to conditions: 10 µM unless noted.
In assay [40] the test system is OVCAR-4 ovarian. Particulars: 10 µM unless noted.
Assay [41] has as its system SK-OV-3 ovarian. As to conditions: 10 µM unless noted.
Assay [42] deals with IGROV1 ovarian. As to conditions: 10 µM.
Assay [43] has as its system OVCAR-3 ovarian. Particulars: 10 µM unless noted.
The subject of assay [44] is HS 578T breast. As to conditions: 10 µM unless noted.
For assay [45], the system named is NCI/ADR-RES ovarian. As to conditions: 10 µM unless noted.
The subject of assay [46] is T-47D breast. As to conditions: 10 µM unless noted.
The subject of assay [47] is BT-549 breast. As to conditions: 10 µM.
Assay [48] deals with MDA-MB-435 melanoma. Particulars: 10 µM unless noted.
Assay [49] has as its system SW-620 colon. Particulars: 10 µM unless noted.
The subject of assay [50] is MCF7 breast. As to conditions: 10 µM unless noted.
The test system of assay [51] is HCT-116 colon. As to conditions: 10 µM unless noted.
Assay [52] concerns HCC-2998 colon. Particulars: 10 µM unless noted.
In assay [53] the test system is KM12 colon. Particulars: 10 µM unless noted.

With `CN(C)C(=S)NN=C(c1ccccn1)c1ccccn1`, the growth in assay [1] was -27.5% (active).

As for `c1ccc(C2CC(c3cccc(Nc4ccncc4)c3)=NN2c2ccccc2)cc1` (stereo not given), in assay [1], the growth is -8.94% (active).

As for `CC(=O)OC1CCC2(C)C(=CCC3C4CC(CN5CC5)C(=O)C4(C)CCC32)C1` (stereo not given), the growth in assay [2] was 97.7%; in [3] it was 121%; in assay [4], 88.2%; in assay [5], 92.1%; in assay [6] it was -78.4% (active); in assay [7] it was 94.1%. Besides, the growth was 87.9% in assay [8]; 89.2% in assay [9]; 80.8% in [10]; 103% in assay [11]; 99.6% in assay [12]; 93.6% in [13]. In addition, the growth in assay [14] is 101%; in assay [15], 95.5%; in assay [16], 98.1%; in [17] it was 93.3%; in assay [18], 93.4%; in assay [19], 89.7%. Further, the growth in assay [20] is 85.2%; in [21], 93.9%; in [22] it was 98.4%; in [23], 88.3%; in [24] it was 99.1%; in assay [25], 94.4%. Also, the growth in assay [26] is 44.1%; in assay [27] it was 97.9%; in assay [28], 106%; in [29] it was 99.6%; in [30], 34.1%; in assay [31], -12.1% (active). For the same compound, the growth in [32] was 76.4%; in assay [33] it was 88%; in [34] it was 86.7%; in [1], 64.2%; in assay [35], 18.3%; in assay [36], 22.9%. The growth is -17% (active) in [37]; 85% in assay [38]; 97.7% in [39]; 83.1% in assay [40]; 98.2% in assay [41]; 89.2% in [42]. Further, the growth in assay [43] was 112%; in [44], 87.5%; in [45] it was 101%; in assay [46] it was -11.8% (active); in assay [47], 96.9%; in assay [48] it was 90.4%. For the same compound, the growth in assay [49] is 65.3%; in assay [50] it was 15.5%; in [51], 74.4%; in assay [52] it was 112%; in assay [53], -3.45% (active).
